Screening data as filed in PubChem.
tim10-1 inh: tim10-1 yeast growth inhibition; inhibition, % at 20 µM; 330,000 compounds, 2.2% hits; S. cerevisiae tim10-1 ts strain growth, BacTiter-Glo, 24 h;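 active = inhibition of at least 40%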;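 note: mutant grown at 25 °C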
tim23-1 inh: growth inhibitors of tim23-1 mutant yeast | 330,000 compounds, 1.3% hits | inhibition, % at 20 µM | S. cerevisiae tim23-1 growth, BacTiter-Glo luminescence, 24 h;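 active = growth inhibition of the mutant yeast at or above 50%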;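 note: temperature-sensitive mutant grown at 25 °C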
SKKanGAS inh: inhibitors of SKKanGAS S. pyogenes growth in kanamycin (SK-promoter or general growth effect); BacTiter-Glo, 6 h; inhibition, % at 7.5 µM; 300,000 compounds, 1.3% hits;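 active = mean replicate score, as percent of positive control median, at least 50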;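 note: strain carries kanamycin resistance gene driven by streptokinase promoter and grows in 40 µg/ml kanamycin; loss of luminescence reflects streptokinase promoter inhibition or plain growth inhibition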
PfHsp90 yeast 2: inhibits growth of yeast expressing Plasmodium falciparum Hsp90; S. cerevisiae expressing PfHsp90, BacTiter-Glo ATP, 48 h; yeast lacking PDR1 and PDR3 efflux regulators; inhibition, % at 9.4 µM; 310,000 compounds, 0.32% hits; AID 504621;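 active = every replicate shows inhibition above about 80%, whatever the replicate mean, limit read from the data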
TIM10 inh: growth inhibitors of TIM10 yeast strain. 330,000 compounds, 1.4% hits. inhibition, % at 10 µM. S. cerevisiae TIM10 strain growth, BacTiter-Glo luminescence, 24 h;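 active = inhibition of 40% or more at the single tested concentration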;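 note: wild-type TIM10 isogenic control strain grown at permissive 25 °C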
NLRP3 yeast inh: inhibitors of NALP3 inflammasome in yeast. 330,000 compounds, 0.39% hits. AID 2825. Yeast reconstituted NLRP3/ASC/caspase-1, beta-gal luminescence, 24 h. inhibition, % at 10 µM;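 active = inhibition of 50% or more; inactive = inhibition below 50%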
tim10-1 confirm: tim10-1 yeast growth inhibition, confirmed; shares compounds with tim10-1 inh; S. cerevisiae tim10-1 ts strain growth, BacTiter-Glo, 24 h; inhibition, % at 20 µM; 7,400 compounds, 56% hits;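 active = inhibition of yeast growth at or above a set limit in either of two repeat tests at 20 µM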;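 note: tim10-1 mutant grown at permissive 25 °C to find synthetic lethal compounds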
Of the large screens only hits and unclear results are named; the others gave an inactive call (follow-up assays come after a bar, where shown). Compounds with a hit are over-represented: about 4.5% of the library has one in this group of screens.

O=C(c1cc2cc(F)ccc2[nH]1)N1CCN(Cc2ccc3c(c2)OCO3)CC1	tim10-1 inh 44 | tim10-1 confirm inactive
O=C(O)Cc1sc(Nc2ccc(F)cc2)nc1-c1cccs1	none
N/C(=N\OC(=O)Cc1ccc([N+](=O)[O-])cc1)c1cccc(Br)c1	tim10-1 inh 58 (no result: PfHsp90 yeast 2) | tim10-1 confirm 50
COCCCNC(=S)N/N=C/c1ccc2c(c1)OCO2	tim10-1 inh 41 | tim10-1 confirm inactive
O=S(=O)(Nc1ccccc1)c1ccc(-c2cnc(C3CC3)o2)cc1	tim10-1 inh 46 | tim10-1 confirm inactive
CCOc1cc(/C=C2\C(=O)N(c3nc(-c4ccc(Br)cc4)cs3)N=C2c2ccccc2)ccc1O	tim10-1 inh 47, SKKanGAS inh 73 | tim10-1 confirm inactive
O=C(CNC(=S)N(Cc1ccccc1)Cc1ccccc1F)NCCc1ccccc1	tim10-1 inh 41 (no result: PfHsp90 yeast 2) | tim10-1 confirm inactive
O=C1CC(N2CCC(Cc3ccccc3)CC2)C(=O)N1CCc1ccccc1 (stereo not given)	tim10-1 inh 46 | tim10-1 confirm inactive
CCOC(=O)C1=C(N)N(c2cc(S(=O)(=O)N3CCOCC3)ccc2Cl)C(=O)C1	none
Nc1ncc2c(n1)CCN(c1ccc([N+](=O)[O-])cc1)C2	none
O=C(Cn1c(=O)c2cccn2c2ccccc21)NCCCN1CCCCC1	none
CC(=O)N1CCN(c2cc(N3CCc4ccccc4C3)c(F)cc2[N+](=O)[O-])CC1	tim10-1 inh 52 (no result: PfHsp90 yeast 2) | tim10-1 confirm 32
C=C(C)COc1ccc(-c2[nH]ncc2Oc2ccccc2OC)c(O)c1	tim10-1 inh 55 | tim10-1 confirm 39
Cc1c(Cl)cccc1NC(=O)CSc1nc2ncc(Cl)cc2[nH]1	none
Cc1ccc(Nc2nnc(C3C(=O)N(C)C4(C)CC3c3cc(Br)ccc3O4)s2)cc1 (stereo not given)	tim10-1 inh 45 | tim10-1 confirm inactive
CN1C(C(=O)Nc2ccc(OC(F)(F)F)cc2)=CC(c2cccs2)=NS1(=O)=O	tim10-1 inh 40.7 | tim10-1 confirm 39.0
Cc1c(-c2ccccc2)n[nH]c1C(=O)NN	none
Cc1ccc(-c2cnc(-c3ccncc3)o2)cc1	none (no result: PfHsp90 yeast 2)
COc1cc2c3c(c1)/C(=C1/SC(NC(C)=O)=NC1=O)C(=O)N3C(C)(C)C=C2C	tim10-1 inh 62 | tim10-1 confirm 56
C[C@@]12CCC=C[C@H]1[C@H](c1ccoc1)N(Cc1ccccc1)C2=O	none
COc1ccc(-c2nnc(NC(=O)c3ccc(S(=O)(=O)N4CCc5ccccc5C4)cc3)o2)cc1	tim10-1 inh 44, SKKanGAS inh 94 | tim10-1 confirm 39
COc1ccc(Cn2c(-c3ccccc3)nc3c(c(=O)c4ccccc4n3C)c2=O)cc1	none
CC(C)c1ccc(C2(C)NC(=O)N(C(C)C(=O)Nc3ccc(N4CCOCC4)cc3)C2=O)cc1 (stereo not given)	none (no result: SKKanGAS inh, PfHsp90 yeast 2)
CC(C)c1ccc(NS(=O)(=O)c2ccc(Cl)nc2)cc1	none
O=C(Nc1cccc([N+](=O)[O-])c1)N1CCCc2ccccc21	none
COCCOC(=O)c1sc2nc[nH]c(=O)c2c1C	none
O=C(NNC(=S)Nc1ccc(Br)cc1)c1ccc(N2CCOCC2)c([N+](=O)[O-])c1	tim10-1 inh 44.2 | tim10-1 confirm inactive
CCCC(=O)C1=C(O)C(C(=O)OC)C(C)(C)CC1=Nc1ccc(N)cc1 (stereo not given)	tim10-1 inh 42 (no result: PfHsp90 yeast 2) | tim10-1 confirm inactive
COc1cccc(-c2sc3ccccc3c2-c2ccc(OCCN3CCCC3)cc2)c1	none (no result: SKKanGAS inh)
CN(C)c1ccc(/C=C/C=C2/SC(=S)N(c3ccccc3)C2=O)cc1	tim10-1 inh 44 | tim10-1 confirm 29
Cc1ccc(C(=O)CSC2=C(C#N)C(c3ccco3)C3=C(CCCC3=O)N2)cc1 (stereo not given)	none
CCCCCCCCC[n+]1cccc2c3ccccc3ccc21	none
Cc1ccccc1C(=O)NNC(=S)NC(=O)c1cccs1	tim10-1 inh 53.1, SKKanGAS inh 68.6 | tim10-1 confirm inactive
CCCCCC(=O)O/N=C(\C)c1ccn(S(=O)(=O)c2ccccc2)c1	none
Cc1ccc(F)c(NC(=O)c2c(-c3ccccc3)noc2C)c1	tim10-1 inh 47 | tim10-1 confirm 43
O=C(N/N=C/c1ccc(OC(F)F)cc1OC(F)F)c1cccc(S(=O)(=O)N2CCOCC2)c1	none
O=C(CC(Sc1ccc(Br)cc1)C(=O)O)c1ccc(F)cc1 (stereo not given)	tim10-1 inh 42.0 | tim10-1 confirm inactive
COc1ccccc1C(=O)Nc1ccc2c(c1)CN(Cc1cnc(C)s1)CC2	none
Cc1cc2ncn(C(=O)c3c(-c4ccccc4)noc3C)c2cc1C	tim10-1 inh 41 | tim10-1 confirm inactive
CCn1c(=O)c(C(=O)NCc2ccc(OC)cc2)c(O)c2ccccc21	none
Cc1nn(C)c(C)c1NS(=O)(=O)c1ccc(Cl)s1	none (no result: SKKanGAS inh)
COc1ccc(-c2cc3ccccc3[nH]2)cc1	none
O=C(NC1CCSc2ccccc21)c1ccc(F)cc1 (stereo not given)	none
COCCNC(=O)c1c(N)n(CCC2=CCCCC2)c2nc3ccccc3nc12	tim10-1 inh 43.0 | tim10-1 confirm inactive
Cc1cccc(NC(=S)/N=C(\N)Nc2nc(C)c3ccccc3n2)c1	tim10-1 inh 44 | tim10-1 confirm inactive
CCOc1ccc(-c2n[nH]c(C)c2Oc2ccc(OC)cc2)c(O)c1	tim10-1 inh 44 | tim10-1 confirm 47
O=C(Nc1ccc(-c2cscn2)cc1)C1CCCN(Cc2ccccc2)C1 (stereo not given)	none
Nc1ccccc1Nc1cc(-c2cccc(Cl)c2)nn1-c1ccccc1	tim10-1 inh 40 | tim10-1 confirm 34
Cc1cc(C)n2nc(SCc3ccc(F)cc3Cl)nc2n1	none
CC1CCN(CCc2nc3cc(NC(=O)C(C)C)ccc3n2C)CC1	none
COc1cccc(-c2nc(CS(=O)(=O)CC(=O)N3CCOCC3)c(C)o2)c1	none
Cc1noc(C)c1S(=O)(=O)N1CCN(S(=O)(=O)c2ccccc2C#N)CC1	none
COc1ccc(N2CCN(C(=O)c3ccc(NC(=O)C4=CSCCO4)cc3)CC2)cc1	tim10-1 inh 43 | tim10-1 confirm 29
COc1ccc(OC)c(C(C)NC(=S)NC2CCCCC2)c1 (stereo not given)	tim10-1 inh 42 | tim10-1 confirm inactive
Cc1ccccc1-c1nc(SCc2ccccn2)c2c(=O)n(C)c(=O)n(C)c2n1	none
Nc1c(C(=O)c2ccccc2)sc2snc(SCC(=O)c3ccccc3)c12	tim10-1 inh 62 | tim10-1 confirm 66
COc1cccc(N2CCN(C3CC(=O)N(c4ccc(F)c(Cl)c4)C3=O)CC2)c1 (stereo not given)	tim10-1 inh 41 | tim10-1 confirm inactive
COc1ccc(OC)c(NS(=O)(=O)c2c(C(=O)N3CCCCCC3)c(C)n(C)c2C)c1	none
COc1ccc(NC(=O)CC2SC(=O)NC2=O)cc1 (stereo not given)	tim10-1 inh 41 | tim10-1 confirm 34
O=C(Nc1ccc(N2CCN(C(=O)c3ccccc3F)CC2)cc1)c1cncc(Br)c1	tim10-1 inh 46 | tim10-1 confirm 31
COCCNC(=O)c1cc2cc3ccc(OC)cc3nc2o1	none
